Results reported in PubChem BioAssay (Tox21).
Inconclusive results are not listed. The source made the active and inactive calls. Unless noted, the call rests on the fitted dose curve; in most records, active means well fitted curve in the direction sought with a large enough effect in the repeat runs; inconclusive means weak or mixed curves; inactive means no such curve, though single readings can be large; an effect the other way counts as inactive or inconclusive. Non-standard residues stand in square brackets, D forms with d. Residues, ends and D or L forms follow the SMILES beside them. pGlu = O=C1CC[C@@H](C(=O)O)N1; Thz = O=C(O)[C@@H]1CSCN1

Legend:
[1] = qHTS assay to identify small molecule antagonists of the thyroid receptor (TR) signaling pathway - cell viability counter screen (AID 743064); further: nearly all actives have a fitted effect of over 50% in size
Method in brief: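 Counter screen for cytotoxicity: compound plus T3 (1 nM final) on GH3.TRE-Luc cells, 23.5 h at 37 °C, then fluorescence viability readout with CellTiter-Fluor.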

[2] = qHTS assay to identify small molecule antagonists of the thyroid receptor (TR) signaling pathway (AID 743065); further: nearly all actives have a fitted effect of over 55% in size
Method in brief: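 GH3.TRE-Luc rat pituitary cells carrying two TR response elements driving luciferase were plated for 4 h, given compound plus 1 nM T3 (final), and incubated 23.5 h at 37 C. ONE-Glo luminescence measured reporter inhibition; CellTiter-Fluor fluorescence tracked cytotoxicity.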

[3] = system: thyroid hormone receptor (rat, GH3 cells); assay: qHTS assay to identify small molecule agonists of the thyroid receptor (TR) signaling pathway (AID 743066; calls by dose curve)
[4] = target: Estrogen receptor (Homo sapiens) (UniProt P03372); assay: qHTS assay to identify small molecule antagonists of the estrogen receptor alpha (ER-alpha) signaling pathway (AID 743069; active means well fitted curve in the direction sought with a large enough effect in the signal ratio in the repeat runs, not every such curve was filed as active; the % refers to the signal ratio)
Estrogen receptor (Homo sapiens), sequence (P03372 whole entry, looked up): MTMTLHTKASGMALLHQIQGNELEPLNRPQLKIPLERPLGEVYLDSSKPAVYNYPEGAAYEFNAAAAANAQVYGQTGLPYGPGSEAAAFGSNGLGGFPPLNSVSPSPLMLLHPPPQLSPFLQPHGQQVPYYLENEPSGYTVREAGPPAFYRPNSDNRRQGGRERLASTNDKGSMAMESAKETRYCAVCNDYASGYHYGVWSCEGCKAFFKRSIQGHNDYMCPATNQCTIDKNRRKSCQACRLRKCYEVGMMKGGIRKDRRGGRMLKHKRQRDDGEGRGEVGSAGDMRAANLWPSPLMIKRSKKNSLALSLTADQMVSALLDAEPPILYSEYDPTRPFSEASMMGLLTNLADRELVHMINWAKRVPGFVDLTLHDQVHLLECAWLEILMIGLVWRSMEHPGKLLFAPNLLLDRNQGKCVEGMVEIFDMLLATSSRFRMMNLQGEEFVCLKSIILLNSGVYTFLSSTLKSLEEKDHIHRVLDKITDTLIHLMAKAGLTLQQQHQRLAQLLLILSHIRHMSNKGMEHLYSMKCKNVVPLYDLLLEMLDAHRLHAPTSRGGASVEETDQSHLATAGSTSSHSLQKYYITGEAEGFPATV
Method in brief: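 Screening used a UAS-driven beta-lactamase reporter integrated into HEK293 cells expressing ER-alpha, stimulated with 17beta-estradiol alongside test compounds over 18 hr at 37C; signal came from LiveBLAzer B/G FRET fluorescence.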

[5] = qHTS assay to identify small molecule antagonists of the estrogen receptor alpha (ER-alpha) signaling pathway - cell viability counter screen (AID 743074; calls by dose curve; further: nearly all actives have a fitted effect of over 45% in size)
[6] = target: Estrogen receptor (Homo sapiens) (UniProt P03372); assay: qHTS assay to identify small molecule agonists of the estrogen receptor alpha (ER-alpha) signaling pathway (AID 743075; calls by dose curve)
[7] = target: Estrogen receptor (Homo sapiens) (UniProt P03372); assay: qHTS assay to identify small molecule agonists of the estrogen receptor alpha (ER-alpha) signaling pathway using the BG1 cell line (AID 743079); details: BG1Luc4E2 cells, ERE-luciferase agonist, 22 h; activation: at 70.3 µM (top of the series); further: nearly all actives have a fitted effect of over 20% in size
[8] = qHTS assay to identify small molecule antagonists of the estrogen receptor alpha (ER-alpha) signaling pathway using the BG1 cell line (AID 743080; calls by dose curve;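 further: BG1 cells stimulated with 17beta-estradiol alongside compound; nearly all actives have a fitted effect of over 25% in size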)
Method in brief: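 BG1-Luc-4E2 cells (endogenous full-length ER-alpha, 4xERE luciferase) hormone-starved 5 days in charcoal-stripped FBS, plated 4,000/well for 24 h, then compound plus 17beta-estradiol for 21.5 h at 37 C; ONE-Glo luminescence read.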

[9] = qHTS assay to identify small molecule antagonists of the estrogen receptor alpha (ER-alpha) signaling pathway using the BG1 cell line - cell viability counter screen (AID 743081);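 further: compound given together with 17beta-estradiol as the ER stimulus; nearly all actives have a fitted effect of over 45% in size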
Aromatase (Homo sapiens) = Aromatase (Homo sapiens) (UniProt P11511); assay: qHTS assay to identify aromatase inhibitors (AID 743083); further: nearly all actives have a fitted effect of over 55% in size
Aromatase (Homo sapiens), sequence (P11511 whole entry, looked up): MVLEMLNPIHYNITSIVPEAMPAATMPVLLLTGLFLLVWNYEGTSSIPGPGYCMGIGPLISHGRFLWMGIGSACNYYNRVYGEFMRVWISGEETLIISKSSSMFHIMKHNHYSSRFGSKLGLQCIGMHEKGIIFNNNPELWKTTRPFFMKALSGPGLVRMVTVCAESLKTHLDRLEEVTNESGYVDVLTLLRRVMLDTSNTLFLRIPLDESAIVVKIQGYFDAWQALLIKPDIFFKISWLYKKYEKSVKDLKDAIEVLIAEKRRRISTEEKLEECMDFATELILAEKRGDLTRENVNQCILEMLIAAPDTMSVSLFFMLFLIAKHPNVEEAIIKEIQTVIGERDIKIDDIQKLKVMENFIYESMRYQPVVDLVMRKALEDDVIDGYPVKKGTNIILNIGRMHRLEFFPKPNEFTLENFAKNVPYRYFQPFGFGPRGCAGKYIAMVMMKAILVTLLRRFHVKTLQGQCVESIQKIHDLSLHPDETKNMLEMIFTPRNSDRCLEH

[10] = qHTS assay to identify aromatase inhibitors - cell viability counter screen (AID 743084);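 further: cells stimulated with testosterone during compound exposure; nearly all actives have a fitted effect of over 55% in size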
[11] = target: Aryl hydrocarbon receptor (Homo sapiens) (UniProt P35869); assay: qHTS assay to identify small molecule that activate the aryl hydrocarbon receptor (AhR) signaling pathway (AID 743085);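 further: HG2L7.5c1 human HepG2 liver cells with stably integrated DRE-driven firefly reporter; nearly all actives have a fitted effect of over 15% in size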
Aryl hydrocarbon receptor (Homo sapiens), sequence (P35869 whole entry, looked up): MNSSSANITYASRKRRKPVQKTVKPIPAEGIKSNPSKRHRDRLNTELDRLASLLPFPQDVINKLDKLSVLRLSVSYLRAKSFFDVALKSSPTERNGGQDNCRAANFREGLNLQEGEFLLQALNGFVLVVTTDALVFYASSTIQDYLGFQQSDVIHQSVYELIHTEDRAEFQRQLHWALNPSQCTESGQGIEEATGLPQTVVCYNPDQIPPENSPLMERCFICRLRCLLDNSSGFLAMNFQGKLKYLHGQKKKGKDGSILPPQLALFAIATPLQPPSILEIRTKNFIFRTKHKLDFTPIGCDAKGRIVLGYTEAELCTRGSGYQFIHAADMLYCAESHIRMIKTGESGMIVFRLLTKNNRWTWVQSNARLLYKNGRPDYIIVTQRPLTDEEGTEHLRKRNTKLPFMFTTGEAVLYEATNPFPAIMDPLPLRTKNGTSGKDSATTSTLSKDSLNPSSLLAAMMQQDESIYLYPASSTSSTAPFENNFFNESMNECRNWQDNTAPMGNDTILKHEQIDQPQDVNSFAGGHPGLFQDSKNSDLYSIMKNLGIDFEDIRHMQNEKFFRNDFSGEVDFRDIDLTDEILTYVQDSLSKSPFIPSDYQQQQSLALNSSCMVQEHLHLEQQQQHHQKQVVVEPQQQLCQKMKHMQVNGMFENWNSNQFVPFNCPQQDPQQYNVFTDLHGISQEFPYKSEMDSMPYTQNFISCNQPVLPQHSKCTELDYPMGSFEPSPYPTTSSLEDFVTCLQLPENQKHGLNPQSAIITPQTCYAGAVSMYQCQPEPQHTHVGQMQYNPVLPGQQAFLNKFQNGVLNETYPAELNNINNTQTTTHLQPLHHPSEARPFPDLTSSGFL
Method in brief: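 Measured in HG2L7.5c1 cells: CellTiter-Fluor signal (30 min incubation, 37C) for viability, then luciferase luminescence (30 min, room temperature). Compound contact time was 24 h at 37C, following a 5 h pre-incubation.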

[12] = qHTS assay to identify small molecule that activate the aryl hydrocarbon receptor (AhR) signaling pathway - cell viability counter screen (AID 743086);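 further: HepG2 liver cells carrying the AhR DRE luciferase reporter; nearly all actives have a fitted effect of over 45% in size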
Method in brief: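 HepG2-AhR-luc (HG2L7.5c1) cells, 4000/well, were preincubated 5 h at 37C, exposed to compound in qHTS format for 24 hr at 37C, then given CellTiter-Fluor for 30 min; viability was read as fluorescence in the reporter wells.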

[13] = target: Peroxisome proliferator-activated receptor gamma (Homo sapiens) (UniProt P37231); assay: qHTS assay to identify small molecule agonists of the peroxisome proliferator-activated receptor gamma (PPARg) signaling pathway (AID 743094; active means well fitted activation curve with a large enough effect in the signal ratio in the repeat runs, not every such curve was filed as active; the % refers to the signal ratio)
Peroxisome proliferator-activated receptor gamma (Homo sapiens), sequence (P37231 whole entry, looked up): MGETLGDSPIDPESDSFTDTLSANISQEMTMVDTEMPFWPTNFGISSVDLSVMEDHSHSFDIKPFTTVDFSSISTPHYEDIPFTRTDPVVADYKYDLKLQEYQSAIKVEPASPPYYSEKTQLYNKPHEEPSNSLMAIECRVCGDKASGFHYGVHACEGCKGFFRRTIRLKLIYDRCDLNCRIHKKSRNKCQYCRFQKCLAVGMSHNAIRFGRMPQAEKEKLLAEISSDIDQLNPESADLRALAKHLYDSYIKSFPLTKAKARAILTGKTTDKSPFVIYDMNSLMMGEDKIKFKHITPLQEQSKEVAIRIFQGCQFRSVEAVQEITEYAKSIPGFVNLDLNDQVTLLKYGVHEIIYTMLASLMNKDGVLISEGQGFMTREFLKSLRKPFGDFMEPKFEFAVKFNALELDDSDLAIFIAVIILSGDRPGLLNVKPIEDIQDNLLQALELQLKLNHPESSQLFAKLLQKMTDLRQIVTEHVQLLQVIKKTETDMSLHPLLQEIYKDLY
Method in brief: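 HEK293H PPARg-bla cells, 5 h settle at 37C/5% CO2; compound (DMSO) 17 h, 37C; B/G FRET substrate 1 h RT; fluorescence intensity read-out. qHTS format.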

[14] = qHTS assay to identify small molecule phospholipidosis (PLD) inducers (AID 1259344; active means well fitted curve in the direction sought with a large enough effect; an effect the other way counts as inactive or inconclusive)
Method in brief: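 Cells (HepG2, 900 per well) attach for 4 h, receive LipidTOX Red and compound together, incubate 24 h at 37 C, are fixed 30 min with paraformaldehyde/Hoechst, then imaged at one site per well.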

[15] = target: Nuclear receptor subfamily 1 group I member 2 (Rattus norvegicus) (UniProt Q9R1A7); assay: Rat pregnane X receptor (rPXR) activation by small molecules, qHTS assay (AID 1346983); details: rPXR luciferase reporter cells, One-Glo luminescence, 24 h; max activation: active compounds read high; further: nearly all actives have a fitted effect of over 20% in size
Nuclear receptor subfamily 1 group I member 2 (Rattus norvegicus), sequence (Q9R1A7 whole entry, looked up): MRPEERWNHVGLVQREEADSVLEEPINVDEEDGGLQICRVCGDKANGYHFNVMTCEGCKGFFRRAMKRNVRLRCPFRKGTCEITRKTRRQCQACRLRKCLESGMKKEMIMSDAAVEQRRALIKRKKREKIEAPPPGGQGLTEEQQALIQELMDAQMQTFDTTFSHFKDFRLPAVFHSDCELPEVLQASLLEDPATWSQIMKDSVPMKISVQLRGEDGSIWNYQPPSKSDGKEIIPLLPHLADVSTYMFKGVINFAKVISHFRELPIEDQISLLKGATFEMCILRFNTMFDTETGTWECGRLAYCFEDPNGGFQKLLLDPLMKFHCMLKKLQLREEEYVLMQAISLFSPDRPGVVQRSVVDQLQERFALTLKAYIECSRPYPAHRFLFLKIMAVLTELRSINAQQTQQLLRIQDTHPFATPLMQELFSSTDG
Method in brief: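 Cell-based rPXR luciferase reporter assay, 2,000 cells per well, rested 5hr at 37 C before compound addition in DMSO, then 24 hr at 37 C. One-Glo reagent was added and luminescence read after 30 min at room temperature.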

[16] = target: Nuclear receptor subfamily 1 group I member 2 (Homo sapiens) (UniProt O75469); assay: CYP3A4 induction through human pregnane X receptor (PXR) by small molecules, qHTS assay (AID 1346984); further: nearly all actives have a fitted effect of over 40% in size
Method in brief: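 HepG2-derived DPX-2 line carrying PXR plus a CYP3A4-promoter luciferase reporter; cells plated 5 hr, compound-exposed 24 hr at 37C. CYP3A4 activity probed with 3uM (final) Luciferin-IPA for 3hr, then luciferase read after One-Glo.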

[17] = target: Nuclear receptor subfamily 1 group I member 2 (Homo sapiens) (UniProt O75469); assay: Human pregnane X receptor (PXR) activation by small molecules, qHTS assay (AID 1346985); further: nearly all actives have a fitted effect of over 40% in size
Method in brief: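 DPX-2 cells (HepG2 co-transfected with a PXR response element and a CYP3A4-promoter luciferase construct) were seeded at 2,000 per well, rested 5 hr at 37C, then exposed to DMSO-dissolved compounds for 24 hr. Activation was read as luciferase luminescence.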
On the % scale 0 is the no-effect control and ±100 the full control effect.

CCOC(=O)[C@H](CS)NCCN[C@@H](CS)C(=O)OCC
inactive: Potency [1] | Potency [2] | Potency [3] | Potency [4] | Potency [5] | Potency [6] | Potency [7] | Potency [8] | Potency [9] | Potency (Aromatase (Homo sapiens)) | Potency [10] | Potency [11] | Potency [12] | Potency [13] | Potency [14] | max activation [15] -0.64% | Potency [16] | Potency [17]

O=C(O)CO.[NH2-].[NH2-].[Pt+2]
inactive: Potency [1] | Potency [2] | Potency [3] | Potency [4] | Potency [5] | Potency [6] | Potency [7] | Potency [8] | Potency [9] | Potency (Aromatase (Homo sapiens)) | Potency [10] | Potency [11] | Potency [12] | Potency [13] | Potency [14] | max activation [15] -2.14% | Potency [16] | Potency [17]

O=C1CC[C@@H](C(=O)N2CSC[C@H]2C(=O)O)N1 ([pGlu]-[Thz]-OH)
inactive: Potency [1] | Potency [2] | Potency [3] | Potency [4] | Potency [5] | Potency [6] | Potency [7] | Potency [9] | Potency (Aromatase (Homo sapiens)) | Potency [10] | Potency [11] | Potency [12] | Potency [14] | max activation [15] 0.797% | Potency [16] | Potency [17]

O=C1c2ccccc2C(=O)C1c1ccc(Cl)cc1
inactive: Potency [1] | Potency [2] | Potency [3] | Potency [4] | Potency [5] | Potency [6] | Potency [7] | Potency [8] | Potency (Aromatase (Homo sapiens)) | Potency [10] | Potency [12] | Potency [13] | Potency [14] | max activation [15] -2.83% | Potency [16] | Potency [17]

O=C(O)c1ccc(NC(=O)[C@H](Cc2ccc(O)cc2)NC(=O)c2ccccc2)cc1
inactive: Potency [1] | Potency [2] | Potency [3] | Potency [4] | Potency [5] | Potency [6] | Potency [7] | Potency [8] | Potency [9] | Potency (Aromatase (Homo sapiens)) | Potency [10] | Potency [11] | Potency [13] | Potency [14] | max activation [15] 0.18% | Potency [16] | Potency [17]

O=S(=O)(O)CCCS(=O)(=O)O
inactive: Potency [1] | Potency [2] | Potency [3] | Potency [4] | Potency [5] | Potency [6] | Potency [7] | Potency [8] | Potency [9] | Potency (Aromatase (Homo sapiens)) | Potency [10] | Potency [11] | Potency [12] | Potency [14] | max activation [15] -2.5% | Potency [16] | Potency [17]

Cc1ccccc1
inactive: Potency [14] | max activation [15] -3.48%

OC[C@H]1O[C@@H](O[C@H]2[C@H](O)[C@@H](O)[C@H](O)O[C@@H]2CO)[C@H](O)[C@@H](O)[C@@H]1O
inactive: Potency [1] | Potency [2] | Potency [3] | Potency [4] | Potency [5] | Potency [6] | Potency [7] | Potency [8] | Potency [9] | Potency (Aromatase (Homo sapiens)) | Potency [10] | Potency [12] | Potency [13] | Potency [14] | max activation [15] -4.71% | Potency [16] | Potency [17]

CN1c2c(nc(N)[nH]c2=O)NCC1CNc1ccc(C(=O)NC(CCC(=O)O)C(=O)O)cc1 (configuration not stated)
inactive: Potency [1] | Potency [2] | Potency [3] | Potency [4] | Potency [5] | Potency [6] | Potency [7] | Potency [8] | Potency [9] | Potency (Aromatase (Homo sapiens)) | Potency [10] | Potency [11] | Potency [12] | Potency [13] | Potency [14] | max activation [15] -0.71% | Potency [16] | Potency [17]

C[N@+]12CCCC[C@@H]1CCC(=C(c1cccs1)c1cccs1)C2
inactive: Potency [1] | Potency [2] | Potency [3] | Potency [4] | Potency [5] | Potency [6] | Potency [7] | Potency [8] | Potency [9] | Potency (Aromatase (Homo sapiens)) | Potency [10] | Potency [11] | Potency [12] | Potency [13] | Potency [14] | max activation [15] -3.7% | Potency [16] | Potency [17]

O=C(NNCS(=O)(=O)O)c1ccncc1
inactive: Potency [1] | Potency [2] | Potency [3] | Potency [4] | Potency [5] | Potency [6] | Potency [7] | Potency [8] | Potency [9] | Potency (Aromatase (Homo sapiens)) | Potency [10] | Potency [12] | Potency [13] | Potency [14] | max activation [15] -0.625% | Potency [16] | Potency [17]

CC(=O)N=c1sc(S(N)(=O)=O)nn1C
inactive: Potency [1] | Potency [2] | Potency [3] | Potency [4] | Potency [5] | Potency [6] | Potency [7] | Potency [8] | Potency [9] | Potency (Aromatase (Homo sapiens)) | Potency [10] | Potency [12] | Potency [13] | Potency [14] | max activation [15] -1.62% | Potency [16] | Potency [17]

CC[C@H]1NC(=O)[C@@H](NC(=O)c2ncccc2O)[C@@H](C)OC(=O)[C@H](c2ccccc2)NC(=O)[C@@H]2CC(=O)CCN2C(=O)[C@H](Cc2ccccc2)N(C)C(=O)[C@@H]2CCCN2C1=O
inactive: Potency [1] | Potency [2] | Potency [3] | Potency [4] | Potency [5] | Potency [6] | Potency [7] | Potency [8] | Potency [9] | Potency (Aromatase (Homo sapiens)) | Potency [10] | Potency [11] | Potency [12] | Potency [13] | Potency [14] | max activation [15] 9.01% | Potency [16] | Potency [17]

CCC(C)[C@@H](N)C(=O)O (some centres not stated)
inactive: Potency [1] | Potency [2] | Potency [3] | Potency [4] | Potency [5] | Potency [6] | Potency [7] | Potency [8] | Potency [9] | Potency (Aromatase (Homo sapiens)) | Potency [10] | Potency [11] | Potency [12] | Potency [13] | Potency [14] | max activation [15] -2.74% | Potency [16] | Potency [17]
